Reference: PubChem BioAssay AID1159577 (Broad Institute, 2015)
In all, about 1,300 compounds went through this assay and about 240 (18%) were called active. Roughly 8% stayed inconclusive and do not appear here. No rule for the calls is given here. A selection follows. Entries that show only a call come without a potency. Potency and affinity values are given separately.

test: toxicity to human hepatoma HepG2 cells – cell-based, cherry-picked samples, cytotoxicity control, dose response (AID 1159577); conditions: HepG2 cytotoxicity counterscreen, plate reader; series mostly up to 19.5 µM

SMILES	outcome
COc1ccc2c3c(n(C)c2c1)[C@H](CO)N(C(=O)C1CC1)CC31CN(C(=O)C2CCOCC2)C1	inactive
COc1ccc2c3c(n(C)c2c1)[C@@H](CO)N(C(=O)C1CC1)CC31CCN(C(=O)Nc2cccc(F)c2)CC1	inactive
COc1ccc2c3c([nH]c2c1)[C@@H](CO)N(C(=O)C1CCCCC1)CC31CCN(Cc2nccs2)CC1	inactive
COc1ccc2c3c([nH]c2c1)[C@H](CO)N(C(=O)C1CCCCC1)CC31CCN(Cc2nccs2)CC1	inactive
O=C(C[C@@H]1C[C@H]2c3cc(NS(=O)(=O)c4ccc(F)cc4)ccc3O[C@H]2[C@H](CO)O1)N1CCc2ccccc2C1	inactive
COc1cccc(CN2[C@@H](CO)[C@H](c3ccccc3)C23CN(C(=O)C2CCOCC2)C3)c1	inactive
CN(C)c1ccc2c(c1)[C@H]1C[C@H](CC(=O)NCc3ccc(Oc4ccccc4)cc3)O[C@H](CO)[C@H]1O2	inactive
CCCC(=O)N1CCC2(CC1)CN(S(=O)(=O)c1ccc(C)cc1)[C@@H](CO)c1[nH]c3cc(OC)ccc3c12	inactive
C[C@H]1CN([C@@H](C)CO)C(=O)c2c(c3ccccc3n2C)-c2ccccc2CO[C@@H]1CN(C)C(=O)Nc1ccc(-c2ccccc2)cc1	inactive
O=C(Nc1ccc(C(F)(F)F)cc1)N1[C@@H]2CNC[C@H]1C2c1ccc(/C=C/c2ccccc2)cc1 (some centres undefined)	inactive
O=S(=O)(Cc1ccccc1)N1[C@H](CO)[C@@H](c2ccccc2)C12CN(CCC(F)(F)F)C2	inactive
CC(C)(C)[S@@](=O)N1Cc2cc(C(=O)NCCN3CCCCC3)nc(-c3cccc(-c4cccc(C#N)c4)c3)c2[C@H]1CCO	inactive
COc1ccc(C#Cc2ccc3c(c2)[C@H]2[C@H](CCN2C(=O)C2CCC2)[C@@H](CO)N3)cc1	inactive
CN(C)CC(=O)N1[C@H](CO)[C@H](c2ccc(C#CC3CCCCC3)cc2)[C@@H]1C#N	inactive
C[C@@H]1CN([C@H](C)CO)C(=O)c2cccc(NS(=O)(=O)c3ccccc3)c2O[C@H]1CN(C)Cc1ccc(-c2ccccc2)cc1	inactive
N#Cc1ccc(-c2ccc([C@@H]3[C@@H]4CN(C(=O)Nc5ccc6c(c5)OCO6)C[C@H]3N4)cc2)cc1	inactive
C/C=C/c1ccc([C@@H]2[C@H](CO)N(CC3CC3)C23CN(C(=O)c2ccc4c(c2)OCO4)C3)cc1	inactive
O=C(C[C@H]1CC[C@@H]2[C@H](COC[C@@H](O)CN2C(=O)Nc2ccc3c(c2)OCO3)O1)N1CCN(c2ccccc2)CC1	inactive
O=C(c1ccc(F)cc1)N1CC(=O)N2[C@H](CO)[C@@H](c3ccc(/C=C/c4ccccc4)cc3)[C@@H]2C1	inactive
CN(C)C(=O)c1cccc(-c2ccc3c(c2)[C@H]2[C@H](CCN2C(=O)C2CC2)[C@@H](CO)N3)c1	inactive
C/C=C/c1ccc([C@@H]2[C@H](CO)N(CC3CCCC3)C23CN(C(=O)CC2CC2)C3)cc1	inactive
CCC(=O)N1CCC2(CC1)CN(S(=O)(=O)c1ccccc1)[C@@H](CO)c1[nH]c3cc(OC)ccc3c12	inactive
N#C[C@@H]1[C@H](c2ccccc2-c2cccc(F)c2)[C@H](CO)N1C(=O)C1CCCC1	inactive

SMILES	outcome
C[C@H](CO)N1C[C@H](C)[C@H](CN(C)S(=O)(=O)c2cccs2)OCc2ccccc2-c2c(n(C)c3ccccc23)C1=O	inactive
COc1cccc(C#Cc2cnc3c(c2)C(=O)N([C@@H](C)CO)C[C@H](C)[C@@H](CN(C)C(=O)C2CCCCC2)O3)c1	inactive
C[C@H]1CN([C@@H](C)CO)C(=O)c2cc(C#Cc3cccc(F)c3)cnc2O[C@@H]1CN(C)C(=O)C1CCCCC1	inactive
COc1cccc(C#Cc2cnc3c(c2)C(=O)N([C@H](C)CO)C[C@H](C)[C@@H](CN(C)C(=O)C2CCCCC2)O3)c1	inactive
C[C@@H]1CN([C@H](C)CO)C(=O)c2cc(C#Cc3cccc(F)c3)cnc2O[C@@H]1CN(C)C(=O)C1CCCCC1	inactive
C[C@@H]1CN([C@@H](C)CO)C(=O)c2cc(C#Cc3ccccc3)cnc2O[C@H]1CN(C)C(=O)CCN1CCCCC1	inactive
C[C@@H]1CN([C@@H](C)CO)C(=O)c2cc(C#Cc3ccccc3)cnc2O[C@H]1CN(C)C(=O)CN(C)C	inactive
C[C@H](CO)N1C[C@H](C)[C@H](CN(C)C(=O)C2CCCCC2)Oc2ncc(C#Cc3cccc(F)c3)cc2C1=O	inactive
C[C@@H]1CN([C@H](C)CO)C(=O)c2cc(C#CCc3ccccc3)cnc2O[C@H]1CN(C)C(=O)C1CCC1	inactive
COCC(=O)Nc1ccc2c(c1)OC[C@H](C)N(Cc1ccncc1)C[C@H](C)[C@@H](OC)CN(C)C2=O	inactive
C[C@H](CO)N1C[C@H](C)[C@H](CN(C)C(=O)C2CC2)Oc2cc(C#Cc3ccccc3)ccc2S1(=O)=O	inactive
C[C@@H]1CN([C@@H](C)CO)C(=O)c2c(c3ccccc3n2C)-c2ccccc2CO[C@H]1CN(C)Cc1cccc(C(=O)Nc2ccccc2N)c1	inactive
CO[C@H]1CN(C)C(=O)c2ccc(NS(=O)(=O)CC(F)(F)F)cc2OC[C@@H](C)N(Cc2nccs2)C[C@H]1C	inactive
COc1ccccc1-c1cccc(-c2nc(C(=O)Nc3nccs3)cc3c2[C@H](CCO)N(C(C)=O)C3)c1	inactive
C[C@@H]1CN([C@@H](C)CO)C(=O)c2ccccc2-c2ccccc2CO[C@H]1CN(C)C(=O)Nc1cccc(Cl)c1Cl	inactive
COc1ccc(CN2C[C@@H](C)[C@H](OC)CN(C)C(=O)c3cc(NC(=O)c4nc5ccccc5s4)ccc3OC[C@H]2C)cc1	inactive
CCCN(C)C[C@H]1Oc2ncc(C#Cc3ccc(F)cc3)cc2C(=O)N([C@@H](C)CO)C[C@H]1C	inactive
CCCN(C)C[C@H]1Oc2ncc(C#Cc3ccccc3OC)cc2C(=O)N([C@H](C)CO)C[C@H]1C	inactive
COc1cccc(NC(=O)N2[C@@H](CO)[C@@H](c3ccccc3)[C@@H]2CNC(C)C)c1	inactive
C[C@@H]1CN([C@@H](C)CO)C(=O)c2cccc(NC(=O)Nc3ccccc3)c2O[C@@H]1CN(C)C(=O)Nc1ccccc1	inactive
COc1ccc2c3c([nH]c2c1)[C@@H](CO)N(C(=O)Nc1cccc(F)c1)CC31CN(CC2CCOCC2)C1	inactive
COc1ccc2c3c([nH]c2c1)[C@H](CO)N(C(=O)Nc1ccc(F)cc1)CC31CCN(C(=O)c2ccccn2)CC1	inactive
COc1ccc2c3c([nH]c2c1)[C@H](CO)N(C(=O)Nc1ccc(F)cc1)CC31CCN(Cc2cc(-c3ccccc3)on2)CC1	inactive

SMILES	outcome
COc1ccc2c3c([nH]c2c1)[C@H](CO)N(C(=O)Nc1ccc(F)cc1)CC31CCN(S(=O)(=O)c2cccc(F)c2)CC1	inactive
O=C(C1CCCCC1)N1[C@H](CO)[C@@H](c2ccccc2)C12CN(Cc1cccc(Cl)c1)C2	inactive
CN(C)c1ccc2c(c1)[C@@H]1C[C@@H](CC(=O)NCc3cc(F)ccc3F)O[C@@H](CO)[C@@H]1O2	inactive
CC(C)(C)[S@](=O)N1Cc2cc(C(=O)N[C@@H]3CCN(Cc4ccccc4)C3)nc(-c3cccc(-c4cccnc4)c3)c2[C@@H]1CCO	inactive
C/C=C/c1ccc2c(c1)[C@@H]1[C@@H](CCN1C(=O)C1CCCC1)[C@H](CO)N2	inactive
O=C(C1CCCC1)N1CC2(C1)[C@@H](c1ccccc1)[C@H](CO)N2Cc1ccc(Cl)cc1	inactive
CO[C@@H]1CN(C)C(=O)c2cc(NC(=O)Nc3ccc(C(F)(F)F)cc3)ccc2OC[C@H](C)NC[C@@H]1C	inactive
CO[C@@H]1CN(C)C(=O)c2cc(NC(=O)Nc3cccc(Cl)c3)ccc2OC[C@@H](C)NC[C@@H]1C	inactive
CO[C@@H]1CN(C)C(=O)c2cc(NC(=O)Nc3cccc(Cl)c3)ccc2OC[C@H](C)NC[C@H]1C	inactive
CO[C@H]1CN(C)C(=O)c2cc(NC(=O)Nc3ccc(C(F)(F)F)cc3)ccc2OC[C@H](C)NC[C@H]1C	inactive
CO[C@@H]1CN(C)C(=O)c2cc(NC(=O)Nc3ccc(C(F)(F)F)cc3)ccc2OC[C@@H](C)NC[C@@H]1C	inactive
CO[C@H]1CN(C)C(=O)c2cc(NC(=O)Nc3cccc(Cl)c3)ccc2OC[C@H](C)NC[C@H]1C	inactive
CO[C@@H]1CN(C)C(=O)c2cc(NC(=O)Nc3ccc(C(F)(F)F)cc3)ccc2OC[C@H](C)NC[C@H]1C	inactive
Cc1ccccc1S(=O)(=O)N1[C@H](CO)[C@@H](c2ccc(C#CC3CC3)cc2)[C@@H]1C#N	inactive
CCCNC(=O)N1[C@H](C#N)[C@H](c2ccc(-c3ccccc3F)cc2)[C@@H]1CO	inactive
COc1ccc(C#Cc2cnc3c(c2)C(=O)N([C@H](C)CO)C[C@H](C)[C@H](CN(C)S(=O)(=O)c2cccc(F)c2)O3)cc1OC	inactive
COc1ccc(CN2CC3(CCN(C(=O)c4ccccc4)CC3)c3c([nH]c4cc(OC)ccc34)[C@@H]2CO)cc1	inactive
O=C(c1ccc(F)cc1)N1CC(=O)N2[C@H](CO)[C@H](c3ccc(-c4cccnc4)cc3)[C@H]2C1	inactive
O=C(C1CCOCC1)N1[C@H](CO)[C@@H](c2ccccc2)C12CN(Cc1cccc(Cl)c1)C2	inactive
COc1ccc(-c2ccc([C@@H]3[C@H]4CN(C(=O)NC(C)C)CC(=O)N4[C@H]3CO)cc2)cc1	inactive
COc1ccc2c3c(n(C)c2c1)[C@H](CO)N(C(=O)Nc1ccc(F)cc1)CC31CCN(S(=O)(=O)c2cccc(F)c2)CC1	inactive
CN1c2ccc(-c3cccc(C#N)c3)cc2[C@H]2[C@H](CCN2S(=O)(=O)c2ccccc2F)[C@H]1CO	inactive
CCCN(C)C[C@@H]1Oc2cc(C#Cc3cccnc3)ccc2S(=O)(=O)N([C@H](C)CO)C[C@@H]1C	inactive
